# Records with an inconclusive call do not appear. Active and inactive are the calls of the source. Calls come from the whole dose curve; as a rule, active = well fitted cell-killing curve with a large enough effect; inconclusive = small, poorly fitted or top-dose-only effect; inactive = no such curve, though single readings can be large or run the other way.
# Assay: qHTS of pediatric cancer cell lines to identify multiple opportunities for drug repurposing: Primary screen for SK-N-SH cells (AID 1347098);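 note: DMSO served as neutral control and bortezomib at 2.3 µM as positive control; % is set by controls: 0 for no effect and ±100 for the full control effect; nearly all actives have a fitted effect of over 65% in size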
# Conditions: SK-N-SH viability, CellTiter-Glo luminescence, 48 h; series mostly up to 57 µM; activity change, negative = cytotoxic: at the top concentration
# Outline: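 Cells (500-1,000/well) rested 5 h, then received compounds for 48 h; metabolically active cells were measured by CellTiter-Glo luminescence. Final concentrations spanned up to 46 µM (MIPE, 11-point) or 0.59 nM-46 µM (NPC, 8-point) in primary screens, 11-point in follow-ups.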
row,SMILES,"activity change, negative = cytotoxic"
1,C[N+](C)(C)CCOC(=O)CCC(=O)OCC[N+](C)(C)C,-0.146% (inactive)
2,C[C@]12C=CC(=O)C=C1CC[C@H]1[C@@H]3C[C@@H](O)[C@](O)(C(=O)CO)[C@@]3(C)C[C@H](O)[C@@]12F,26.3% (inactive)
3,CC(=O)OCC1=C(C(=O)O)N2C(=O)[C@@H](NC(=O)Cc3cccs3)[C@H]2SC1,-7.43% (inactive)
4,CC(C)NNC(=O)c1ccncc1,-16% (inactive)
5,CCN(CC)CCNC(=O)c1cc(S(C)(=O)=O)ccc1OC,-8.42% (inactive)
6,O=C(O)CN(CCOCCOCCN(CC(=O)O)CC(=O)O)CC(=O)O,-13% [at 0.741 µM] (inactive)
7,Cc1cccc(C)c1NC(=O)C(C)N (stereo not given),-10% (inactive)
8,CSc1ccc(C(=O)c2[nH]c(=O)[nH]c2C)cc1,-13.2% (inactive)
9,C[N+](C)(C)CCCCCCCCCC[N+](C)(C)C,-4.86% (inactive)
10,Cc1nnc(SCC2=C(C(=O)O)N3C(=O)[C@@H](NC(=O)Cn4cnnn4)[C@H]3SC2)s1,-11.4% (inactive)
11,NC(=O)N1c2ccccc2C=Cc2ccccc21,3.75% (inactive)
12,CC(C(=O)O)c1ccc(CC2CCCC2=O)cc1 (stereo not given),-12.9% (inactive)
13,CCn1ccnc1CC1COc2ccccc2O1 (stereo not given),-14.9% (inactive)
14,COc1ccc([C@@H]2Sc3ccccc3N(CCN(C)C)C(=O)[C@@H]2OC(C)=O)cc1,-13.3% (inactive)
15,c1cnc(N2CCN(Cc3ccc4c(c3)OCO4)CC2)nc1,-4.94% (inactive)
16,CN1CCN(CC(=O)N2c3ccccc3C(=O)Nc3cccnc32)CC1,4.46% [at 6 µM] (inactive)
17,CN(C)CCOC(=O)COc1ccc(Cl)cc1,-6.21% (inactive)
18,Cc1ccc(=O)n(-c2ccccc2)c1,-0.936% (inactive)

row,SMILES,"activity change, negative = cytotoxic"
1,CN/C(=C\[N+](=O)[O-])NCCSCc1ccc(CN(C)C)o1,6.37% (inactive)
2,CCCN(CCC)C(=O)C(CCC(=O)O)NC(=O)c1ccccc1 (stereo not given),-12.3% (inactive)
3,CCCOc1ccccc1-c1nc2n[nH]nc2c(=O)[nH]1,4.87% (inactive)
4,O=C1CC2(CCCC2)CC(=O)N1CCCCN1CCN(c2ncccn2)CC1,-1.96% (inactive)
5,NC(Cc1ccc(Cl)cc1)C(=O)O (stereo not given),-6.57% [at 0.741 µM] (inactive)
6,CC[N+](C)(C)c1cccc(O)c1,-7.33% (inactive)
7,CCc1c(C)[nH]c2c1C(=O)C(CN1CCOCC1)CC2 (stereo not given),9.79% (inactive)
8,CC1=NS(=O)(=O)c2cc(Cl)ccc2N1,-3.06% (inactive)
9,C[N+](C)(C)CCOC(N)=O,-7.44% (inactive)
10,c1ccc2c(c1)CCCC2C1=NCCN1 (stereo not given),-1.36% (inactive)
11,CN(C)C(=O)Oc1cccc([N+](C)(C)C)c1,8.92% (inactive)
12,CCN(CC)CC(=O)Nc1c(C)cccc1C,15.2% (inactive)
13,COc1ccc(CN(CCN(C)C)c2ccccn2)cc1,-3.24% (inactive)
14,CCO/C([O-])=N/c1c[n+](N2CCOCC2)no1,5.21% (inactive)
15,CN1C(=O)CC[C@H]1c1cccnc1,-3.05% (inactive)
16,Brc1c(NC2=NCCN2)ccc2nccnc12,-15.9% (inactive)
17,NC/C=C/C(=O)O,8% (inactive)

# Assay: qHTS of pediatric cancer cell lines to identify multiple opportunities for drug repurposing: Primary screen for NB1643 cells (AID 1347099); note: nearly all actives have a fitted effect of over 50% in size; note: potency is the fitted concentration of half-maximal effect;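 for activity change, negative = cytotoxic: plate controls were DMSO neutral control for no effect and bortezomib positive control for full effect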
# Conditions: NB1643 neuroblastoma viability, CellTiter-Glo luminescence, 48 h; series mostly up to 46 µM; activity change, negative = cytotoxic: at the top concentration
# Outline: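 Primary screen of approved and investigational compounds on cells in growth media at 37 degrees C, 5% CO2. MIPE set at 11-point and NPC set at 8-point dilutions; viability scored by ATP-based luminescence at 48 hours.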
SMILES,"activity change, negative = cytotoxic",Potency
C[N+](C)(C)CCOC(=O)CCC(=O)OCC[N+](C)(C)C,14.9% (inactive),
C[C@]12C=CC(=O)C=C1CC[C@H]1[C@@H]3C[C@@H](O)[C@](O)(C(=O)CO)[C@@]3(C)C[C@H](O)[C@@]12F,1.9% (inactive),
CC(=O)OCC1=C(C(=O)O)N2C(=O)[C@@H](NC(=O)Cc3cccs3)[C@H]2SC1,15.3% (inactive),
CC(C)NNC(=O)c1ccncc1,18.5% (inactive),
CCN(CC)CCNC(=O)c1cc(S(C)(=O)=O)ccc1OC,14.5% (inactive),
O=C(O)CN(CCOCCOCCN(CC(=O)O)CC(=O)O)CC(=O)O,28.6% [at 0.597 µM] (inactive),
Cc1cccc(C)c1NC(=O)C(C)N (stereo not given),8.69% (inactive),
CSc1ccc(C(=O)c2[nH]c(=O)[nH]c2C)cc1,8.5% (inactive),
C[N+](C)(C)CCCCCCCCCC[N+](C)(C)C,8.16% (inactive),
Cc1nnc(SCC2=C(C(=O)O)N3C(=O)[C@@H](NC(=O)Cn4cnnn4)[C@H]3SC2)s1,15.9% (inactive),
NC(=O)N1c2ccccc2C=Cc2ccccc21,21.8% (inactive),
CC(C(=O)O)c1ccc(CC2CCCC2=O)cc1 (stereo not given),3.73% (inactive),
CCn1ccnc1CC1COc2ccccc2O1 (stereo not given),-0.774% (inactive),
COc1ccc([C@@H]2Sc3ccccc3N(CCN(C)C)C(=O)[C@@H]2OC(C)=O)cc1,6.43% (inactive),
c1cnc(N2CCN(Cc3ccc4c(c3)OCO4)CC2)nc1,18.4% (inactive),
CN1CCN(CC(=O)N2c3ccccc3C(=O)Nc3cccnc32)CC1,9.59% [at 4.84 µM] (inactive),
CN(C)CCOC(=O)COc1ccc(Cl)cc1,9.37% (inactive),
Cc1ccc(=O)n(-c2ccccc2)c1,9.36% (inactive),

SMILES,"activity change, negative = cytotoxic",Potency
CN/C(=C\[N+](=O)[O-])NCCSCc1ccc(CN(C)C)o1,,37.6 µM (active)
CCCN(CCC)C(=O)C(CCC(=O)O)NC(=O)c1ccccc1 (stereo not given),-3.33% (inactive),
CCCOc1ccccc1-c1nc2n[nH]nc2c(=O)[nH]1,2.46% (inactive),
O=C1CC2(CCCC2)CC(=O)N1CCCCN1CCN(c2ncccn2)CC1,-6.03% (inactive),
NC(Cc1ccc(Cl)cc1)C(=O)O (stereo not given),9.7% [at 0.597 µM] (inactive),
CC[N+](C)(C)c1cccc(O)c1,12.4% (inactive),
CCc1c(C)[nH]c2c1C(=O)C(CN1CCOCC1)CC2 (stereo not given),3.99% (inactive),
CC1=NS(=O)(=O)c2cc(Cl)ccc2N1,3.45% (inactive),
C[N+](C)(C)CCOC(N)=O,27% (inactive),
c1ccc2c(c1)CCCC2C1=NCCN1 (stereo not given),5.96% (inactive),
CN(C)C(=O)Oc1cccc([N+](C)(C)C)c1,5.85% (inactive),
CCN(CC)CC(=O)Nc1c(C)cccc1C,2.94% (inactive),
COc1ccc(CN(CCN(C)C)c2ccccn2)cc1,-1.3% (inactive),
CCO/C([O-])=N/c1c[n+](N2CCOCC2)no1,7.64% (inactive),
CN1C(=O)CC[C@H]1c1cccnc1,14.1% (inactive),
Brc1c(NC2=NCCN2)ccc2nccnc12,-10.9% (inactive),
NC/C=C/C(=O)O,27.6% (inactive),

# Reference: PubChem BioAssay (NCATS)
